# High-throughput results (PubChem)
# CHX counter: affects cycloheximide protein synthesis inhibition readout, counter-screen; AID 2314; cell reporter, cycloheximide protein synthesis inhibition counterscreen; max response, %; hit rate 12% among 300,000; in the data active = max response mostly above about 13%, no sharp cut-off; inactive = mostly below about 14%; note: read at 38.3 µM for the half of the compounds with a filed dose
# LmPK inhibitor: LmPK (Leishmania mexicana) enzyme inhibition; Q27686; purified LmPK, Kinase-Glo ATP luminescence, 1 h; Potency, µM (series often up to 57.5 µM), most hits filed as inhibitors; hit rate 0.37% among 290,000; active = well fitted curve in the direction sought with a large enough effect; an effect the other way counts as inactive or inconclusive
# Target sequence (Q27686 whole entry, looked up): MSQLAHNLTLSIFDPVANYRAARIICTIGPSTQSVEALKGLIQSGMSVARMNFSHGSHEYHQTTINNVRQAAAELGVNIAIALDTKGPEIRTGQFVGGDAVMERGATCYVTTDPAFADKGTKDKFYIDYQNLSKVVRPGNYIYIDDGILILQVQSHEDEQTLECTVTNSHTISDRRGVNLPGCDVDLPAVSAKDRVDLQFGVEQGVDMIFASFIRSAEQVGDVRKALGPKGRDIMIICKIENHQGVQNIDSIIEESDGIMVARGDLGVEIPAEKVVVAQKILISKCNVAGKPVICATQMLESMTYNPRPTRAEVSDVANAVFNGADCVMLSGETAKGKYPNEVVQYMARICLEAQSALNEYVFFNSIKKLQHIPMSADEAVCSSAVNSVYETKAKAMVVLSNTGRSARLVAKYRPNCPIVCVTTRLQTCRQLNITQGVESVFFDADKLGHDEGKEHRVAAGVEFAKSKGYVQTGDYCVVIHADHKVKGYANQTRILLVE
#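 In 50 mM imidazole pH 7.2 with 7 mM MgCl2, LmPK (0.1 nM) turned over PEP (0.5 mM) and ADP (0.1 mM) for 1 h at room temperature. Luciferase read-out of ATP.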
# NS1 function inh: influenza NS1 inhibition; Potency, µM (highest dose often 46.1 µM); hit rate 0.4% among 270,000; AID 2326; note: actives are rising curves; nearly all actives have a fitted effect of over 50% in size
#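 Recovery from NS1-induced slow growth read by OD600 in budding yeast switched to galactose assay medium (pH 6.0, -URA) at 1:100 dilution. Compound 23 nl per well; the matching strain lacking NS1 serves as control.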
# Shiga inhibitor: Shiga toxin inhibition; AID 2315; hit rate 9.2% among 290,000; inhibition, % at 38.7 µM; Vero cells, Shiga toxin protein synthesis inhibition reporter; in the data active = inhibition mostly above about 28%, no sharp cut-off; inactive = mostly below about 43%
# TbPYK inhibitor: inhibitors of Trypanosoma brucei pyruvate kinase; AID 624173; Q57TT1; hit rate 0.12% among 410,000; Potency, µM (series often up to 76.8 µM), usual class: inhibitors; TbPYK enzyme, Kinase-Glo Plus ATP luminescence, 45 min; active = well fitted curve in the direction sought with a large enough effect; an effect the other way counts as inactive or inconclusive; note: nearly all actives have a fitted effect of over 50% in size
#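 Luminescence from Kinase-Glo Plus, added after a 45-minute room-temperature reaction, served as the end-point read-out. The enzyme and substrate were preincubated with compound before ADP (130 uM final) initiated turnover. Concentration-effect curves came from normalized qHTS data.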
# SARS PLP yeast: inhibitors of SARS-CoV papain-like protease in yeast | S. cerevisiae expressing SARS-CoV PLpro, growth rescue | Potency, µM (series often up to 32.9 µM), hits mostly activators | hit rate 0.19% among 330,000 | AID 485353; note: nearly all actives have a fitted effect of over 55% in size
# Numbers stand for hits; 0 = inactive; ? = inconclusive; - = not tested or not shown. The sample as a whole holds a higher share of hits than the screen did. Unless noted, calls come from the whole dose curve.
SMILES,CHX counter,LmPK inhibitor,NS1 function inh,Shiga inhibitor,TbPYK inhibitor,SARS PLP yeast
CCCC[C@@H](CC)COC(=O)C[C@H](C(=O)OC[C@H](CC)CCCC)S(=O)(=O)O,-,-,-,-,0,-
CC(=O)c1ccc(N2CCN(S(=O)(=O)c3c(C)nc4sc(C)cn4c3=O)CC2)cc1,-,-,-,-,0,-
COc1cccc(NC(=O)N2CCC3(CC2)OCCO3)c1,31.1,0,0,60.8,0,0
COc1ccc(OCC(=O)Nc2nc(-c3ccc(Br)cc3)ns2)cc1,-,-,-,-,0,-
CC(C(=O)Nc1ccc2c(c1)OCCO2)n1nnc(-c2ccccc2)n1 (configuration not stated),0,0,0,0,0,0
O=C(NCCCO)c1nc2ccccc2s1,0,0,0,0,0,0
CCN(CC)c1ccc(NC(=O)c2cncc(Br)c2)cc1,43,0,0,60,0,0
CCN(CC)CCN(C(=O)c1ccc(CN2CCCCC2)o1)C(C(=O)NC1CCCCC1)c1ccc(F)cc1 (configuration not stated),42,0,0,60,0,0
O=C(Nc1ccc2c(c1)OCO2)c1c(F)c(F)c(F)c(F)c1F,0,0,0,0,0,0
COc1ccc(C(=O)Nc2cccnc2)cc1OC,13.1,0,0,0,0,0
NC(=O)Nc1ccc(Nc2ccccc2)cc1,0,0,0,0,0,0
Cc1c(N=C2NN=C(c3ccc(Cl)cc3)CS2)c(=O)n(-c2ccccc2)n1C,0,0,-,0,0,0
COc1cc(/C=N/n2cc(-c3ccccc3)[nH]c2=S)cc(OC)c1O,62.1,2.51µM,0,0,1.12µM,0
CCOC(=O)/C(=N\Nc1ccc(C(C)=O)cc1)c1csc(Nc2ccccc2)n1,0,0,0,0,0,0
COc1ccc(CN(C)C(=O)c2ccc(Oc3ccccc3)cc2)cc1F,0,0,0,0,0,0
O=C(Nc1ccccc1Cl)c1ccc(COc2ccc3c(c2)CCC3)cc1,25,0,0,60,0,0
O=C(c1ccccc1)c1ccc2c(c1)OCCCO2,54.5,0,0,93.5,0,0
O=c1c2c(nc3cc(-c4ccc(F)cc4)[nH]n13)CCC2,100.7,0,0,99.6,0,0
COc1ccccc1C(=O)N1CCN(C2CCN(Cc3ccccc3)CC2)CC1,43,0,0,0,0,-
O=C1c2oc3ccccc3c(=O)c2C(c2ccc(Br)cc2)N1c1ccccn1 (configuration not stated),-,-,-,-,0,-
O=C(Nc1ccc(NC(=O)c2cccs2)cc1)c1ccc(Cl)cc1,-,-,-,-,0,-
O=C(c1ccc2c(c1)N(Cc1ccc(F)cc1)C(=O)c1ccccc1S2(=O)=O)N1CCCCC1,-,-,-,-,0,-
Cc1ccc(N=Nc2c(C)[nH]n(C(N)=S)c2=O)cc1C,26.0,0,0,157.6,0,0
CCN1CCN(C(=O)CCNC(=O)Cn2cnc3ccccc3c2=O)CC1,0,0,0,0,0,0
O=C(/C=C/c1ccccc1)COC(=O)c1ccccc1,-,-,-,-,0,-
SMILES,CHX counter,LmPK inhibitor,NS1 function inh,Shiga inhibitor,TbPYK inhibitor,SARS PLP yeast
CC(C)N1CCC(=NNC(=O)c2ccccc2[N+](=O)[O-])CC1,0,0,0,0,0,0
COc1ccc(-c2cc(C(=O)N/N=C(\C)c3cccnc3)c3ccccc3n2)cc1,12.0,0,0,0,0,0
COc1ccc(OC)c(N2Cc3cc(C)c(C)cc3C2)c1,14,0,0,0,0,?
Cc1[nH]c2ccccc2c1/C=C/c1nc2ccccc2c(=O)[nH]1,53,0,0,84,0,0
O=S(=O)(Nc1ccc2c(c1)oc1ccccc12)N1CCCC1,19.9,0,0,0,0,0
CSc1cccc(NC(=O)CN(c2cccc(C)c2)S(C)(=O)=O)c1,0,0,0,0,-,0
OCCOC[C@H]1O[C@H](OCCO)[C@H](OCCO)[C@@H](OCCO)[C@@H]1OCCO (tested in a mixture with another compound),-,-,-,-,0,-
CCc1cc2c(=O)[nH]c(-c3ccccn3)nc2s1,89,0,0,126,0,?
CCOc1ccc(/C=N/n2c(C)nc3ccccc3c2=O)cc1,0,0,0,0,0,0
O=C(NCCSc1ccc(Br)cc1)c1ccc2nc[nH]c2c1,21,0,0,0,0,0
O=C(NC(=S)NCc1nc2ccccc2[nH]1)c1ccccc1F,44.7,0,0,104.8,0,0
O=C(CN1C(=O)C2CC=CCC2C1=O)Nc1ccc(Br)cc1 (configuration not stated),0,0,0,0,0,?
Cc1noc(C)c1-c1ccc(C(=O)Nc2ccc(C(C)C)cc2)c2occc12,-,-,-,-,0,-
